In PubChem BioAssay (Tox21):
Values joined by “and” are separate entries in the source; they are usually repeats but may differ in a detail not shown here. Equal entries are not always repeated. Unmarked numbers belong to inactive results. Records with an inconclusive call do not appear. Entries that show only a call come without a potency. Active and inactive are the calls of the source. Unless noted, the call rests on the fitted dose curve; in most records, active means well fitted curve in the direction sought with a large enough effect in the repeat runs; inconclusive means weak or mixed curves; inactive means no such curve, though single readings can be large; an effect the other way counts as inactive or inconclusive.

Assays:
[1] = Caspase-3/7 induction in HepG2 cells by small molecules, qHTS assay (AID 1346978); further: nearly all actives have a fitted effect of over 15% in size; further: potency means the concentration at half of the fitted maximal effect
How it was run: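 Wild-type HepG2 cells (2,000/well) were settled 5 h at 37 C, 5% CO2, then exposed to compounds in DMSO for 17 h. Caspase-3/7 activity was read by luminescence 30 min after adding Caspase-Glo 3/7 reagent at room temperature.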

[2] = Caspase-3/7 induction in CHO-K1 cells by small molecules, qHTS cell viability counter screen (AID 1346979); further: nearly all actives have a fitted effect of over 35% in size; further: potency means the concentration at half of the fitted maximal effect
How it was run: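 Wild-type CHO-K1 cells were seeded at 1,500 per well, rested 5hr at 37 C, then exposed to compounds in DMSO. After 16hr, CellTiter-Fluor reagent was added and fluorescence read 1hr later as the viability measure.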

[3] = Caspase-3/7 induction in CHO-K1 cells by small molecules, qHTS assay (AID 1346980); further: nearly all actives have a fitted effect of over 15% in size; further: potency means the concentration at half of the fitted maximal effect
How it was run: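 Wild-type cells were seeded at 1,500 per well and settled 5 hr at 37 C, 5% CO2, then exposed to DMSO-dissolved compounds for 17 hr. Caspase-Glo 3/7 reagent was added, and luminescence was read after 30min at room temperature.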

[4] = Caspase-3/7 induction in HepG2 cells by small molecules, qHTS cell viability counter screen (AID 1346981); further: nearly all actives have a fitted effect of over 30% in size; further: potency means the concentration at half of the fitted maximal effect
How it was run: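 CellTiter-Fluor fluorescence measured viability in the same wells used for Caspase-Glo 3/7. HepG2 (wild type) at 2,000 cells/well were pre-incubated 5 hr, dosed, and given reagent at 16 hr, with 1 hr further at 37C.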

[5] = molecular target: Nuclear receptor subfamily 1 group I member 2 (Homo sapiens) (UniProt O75469); test: Human pregnane X receptor (PXR) small molecule agonists, qHTS assay (AID 1346982); further: nearly all actives have a fitted effect of over 35% in size; further: potency means the concentration at half of the fitted maximal effect
How it was run: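 Agonist mode: luminescence from ONE-Glo after 24 h compound exposure at 37C in HepG2 cells carrying hPXR-responsive CYP3A4 luciferase, plated in charcoal-stripped serum medium 5 h beforehand.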

[6] = molecular target: Acetylcholinesterase (Homo sapiens) (UniProt P22303); test: Acetylcholinesterase (AChE) small molecule antagonists: colormetric cell-based qHTS assay (AID 1347395; calls by dose curve; further: nearly all actives have a fitted effect of over 30% in size; further: potency means the concentration at half of the fitted maximal effect)
How it was run: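 SH-SY5Y cells, plated overnight at 37 C, were exposed to compounds for 30 min at 37 C and 5% CO2. Acetylthiocholine plus DTNB was then added, and thiocholine from endogenous AChE was quantified colorimetrically after 90 min at 37 C.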

[7] = molecular target: Nuclear receptor subfamily 1 group I member 2 (Homo sapiens) (UniProt O75469); test: CYP3A4 induction through human pregnane X receptor (PXR) by small molecules, qHTS assay (AID 1346984); further: nearly all actives have a fitted effect of over 40% in size
How it was run: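 Read-out is luminescence after One-Glo addition, following a 3 hr, 37C incubation with Luciferin-IPA CYP3A4 substrate (3uM final). Before that, compounds were on DPX-2 cells (HepG2 co-transfected with PXR element plus CYP3A4-promoter luciferase) for 24 hr at 37C.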

[8] = molecular target: Nuclear receptor subfamily 1 group I member 2 (Homo sapiens) (UniProt O75469); test: Human pregnane X receptor (PXR) activation by small molecules, qHTS assay (AID 1346985); further: nearly all actives have a fitted effect of over 40% in size
How it was run: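 DPX-2 cells (HepG2 co-transfected with a PXR response element and a CYP3A4-promoter luciferase construct) were seeded at 2,000 per well, rested 5 hr at 37C, then exposed to DMSO-dissolved compounds for 24 hr. Activation was read as luciferase luminescence.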

[9] = molecular target: Acetylcholinesterase (Homo sapiens) (UniProt P22303); test: Acetylcholinesterase (AChE) small molecule antagonists: enzyme-based qHTS assay (AID 1347397; calls by dose curve; further: nearly all actives have a fitted effect of over 55% in size); conditions: Potency: AChE enzyme activity inhibition
How it was run: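 Tox21 library chemicals are tested in qHTS format against recombinant human AChE. The enzyme, dispensed at 50 mU/mL, sits with compound for 30 min at room temperature. A DTNB–acetylthiocholine cocktail follows, and colour is read after 10 min.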

[10] = molecular target: Nuclear receptor subfamily 1 group I member 2 (Rattus norvegicus) (UniProt Q9R1A7); test: Rat pregnane X receptor (rPXR) activation by small molecules, qHTS assay (AID 1346983); conditions: rPXR luciferase reporter cells, One-Glo luminescence, 24 h; max activation: active compounds read high; further: nearly all actives have a fitted effect of over 20% in size
How it was run: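 Cell-based rPXR luciferase reporter assay, 2,000 cells per well, rested 5hr at 37 C before compound addition in DMSO, then 24 hr at 37 C. One-Glo reagent was added and luminescence read after 30 min at room temperature.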

Chain of Nuclear receptor subfamily 1 group I member 2 (Homo sapiens) (O75469 whole entry, looked up): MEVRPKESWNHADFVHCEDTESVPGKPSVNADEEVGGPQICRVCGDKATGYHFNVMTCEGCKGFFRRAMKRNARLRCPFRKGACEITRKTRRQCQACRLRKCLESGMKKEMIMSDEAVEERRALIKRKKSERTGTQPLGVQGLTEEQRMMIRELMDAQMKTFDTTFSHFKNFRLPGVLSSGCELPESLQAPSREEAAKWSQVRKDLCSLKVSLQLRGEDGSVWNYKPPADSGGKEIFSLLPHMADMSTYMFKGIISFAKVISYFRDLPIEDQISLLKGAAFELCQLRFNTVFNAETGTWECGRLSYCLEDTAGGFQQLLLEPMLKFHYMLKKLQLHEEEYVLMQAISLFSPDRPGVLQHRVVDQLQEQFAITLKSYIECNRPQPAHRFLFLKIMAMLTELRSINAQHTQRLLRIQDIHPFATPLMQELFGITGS
Chain of Nuclear receptor subfamily 1 group I member 2 (Rattus norvegicus) (Q9R1A7 whole entry, looked up): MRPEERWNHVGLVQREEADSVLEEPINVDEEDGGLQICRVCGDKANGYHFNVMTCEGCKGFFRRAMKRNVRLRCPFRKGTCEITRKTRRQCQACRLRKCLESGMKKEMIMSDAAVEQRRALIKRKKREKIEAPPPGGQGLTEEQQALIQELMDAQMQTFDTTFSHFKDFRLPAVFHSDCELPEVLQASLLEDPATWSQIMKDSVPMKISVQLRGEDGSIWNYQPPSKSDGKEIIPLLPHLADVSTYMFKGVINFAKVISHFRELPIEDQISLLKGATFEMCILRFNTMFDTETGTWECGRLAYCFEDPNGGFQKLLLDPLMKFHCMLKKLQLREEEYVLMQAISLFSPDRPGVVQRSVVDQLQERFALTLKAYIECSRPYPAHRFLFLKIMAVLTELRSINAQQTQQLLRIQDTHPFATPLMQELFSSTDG
Chain of Acetylcholinesterase (Homo sapiens) (P22303 whole entry, looked up): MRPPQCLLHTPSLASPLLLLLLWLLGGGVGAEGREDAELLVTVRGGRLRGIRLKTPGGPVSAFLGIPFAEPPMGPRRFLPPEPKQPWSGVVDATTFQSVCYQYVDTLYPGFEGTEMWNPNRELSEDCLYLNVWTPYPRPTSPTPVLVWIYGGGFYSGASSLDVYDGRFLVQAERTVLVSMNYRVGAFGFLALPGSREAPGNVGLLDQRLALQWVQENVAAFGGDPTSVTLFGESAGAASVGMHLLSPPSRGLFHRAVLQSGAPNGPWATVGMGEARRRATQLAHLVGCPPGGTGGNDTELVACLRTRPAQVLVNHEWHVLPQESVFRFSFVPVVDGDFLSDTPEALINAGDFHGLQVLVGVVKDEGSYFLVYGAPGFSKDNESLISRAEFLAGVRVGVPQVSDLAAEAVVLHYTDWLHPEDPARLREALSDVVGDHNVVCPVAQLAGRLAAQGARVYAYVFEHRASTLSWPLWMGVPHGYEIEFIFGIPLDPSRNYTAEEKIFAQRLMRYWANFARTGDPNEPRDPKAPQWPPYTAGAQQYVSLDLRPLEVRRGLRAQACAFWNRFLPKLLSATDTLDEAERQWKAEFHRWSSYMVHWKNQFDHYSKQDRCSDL

Row | Structure (SMILES) | Potency [1] | Potency [2] | Potency [3] | Potency [4] | Potency [5] | Potency [6] | Potency [7] | Potency [8] | Potency [9] | max activation [10] [%]
1 | Clc1ccc(COC(Cn2ccnc2)c2ccc(Cl)cc2Cl)cc1 (stereo not drawn) | inactive | 22.7 µM (active) and 27.2 µM (active) and 23.7 µM (active) | inactive | 50.8 µM (active) and 54.3 µM (active) | 6.4 µM (active) and 7.66 µM (active) and 7.5 µM (active) | inactive |  |  |  | 
2 | C[C@]12Cc3nonc3C[C@@H]1CC[C@@H]1[C@@H]2CC[C@@]2(C)[C@H]1CC[C@]2(C)O | inactive | 11.9 µM (active) | inactive | inactive | 29.8 µM (active) | inactive | inactive | inactive | inactive | 
3 | C[C@H]1O[C@@H](O[C@H]2[C@@H](O)C[C@H](O[C@H]3[C@@H](O)C[C@H](O[C@H]4CC[C@@]5(C)[C@H](CC[C@@H]6[C@@H]5CC[C@]5(C)[C@@H](C7=CC(=O)OC7)CC[C@]65O)C4)O[C@@H]3C)O[C@@H]2C)C[C@H](O)[C@@H]1O | inactive | inactive | inactive | inactive | inactive | inactive |  | inactive | inactive | 
4 | Nc1c(Oc2ccccc2)cc(O)c2c1C(=O)c1ccccc1C2=O | inactive | 26.6 µM (active) | inactive | 18.8 µM (active) | 10.6 µM (active) | inactive |  |  | inactive | 
5 | COc1cccc(C(=O)CCN[C@@H](C)[C@H](O)c2ccccc2)c1 | inactive | 26.6 µM (active) | inactive | inactive | inactive |  |  |  |  | 
6 | CCOP(=S)(OCC)SCS(=O)(=O)C(C)(C)C | inactive | inactive | inactive | inactive | 9.69 µM (active) | 63.3 µM (active) |  |  |  | 
7 | CN(C)[C@@H]1C(=O)C(C(N)=O)=C(O)[C@@]2(O)C(=O)C3=C(O)c4c(O)ccc(Cl)c4[C@@](C)(O)[C@H]3C[C@@H]12 | inactive | 27.9 µM (active) | inactive |  |  |  |  |  |  | 
8 | Clc1ccc(Oc2ccccc2)cc1 | inactive | inactive | inactive | inactive | inactive | inactive |  |  | inactive | 
9 | CC(=O)[O-].CC(=O)[O-].O.O.[Cd+2] | inactive | 1.7 µM (active) | inactive | 67.6 µM (active) |  |  |  |  |  | 
10 | C=CC(=O)N(C)C | inactive | inactive | inactive | inactive | inactive | inactive |  |  | inactive | 
11 | CN(C)C(=S)S | 19.7 µM (active) and 17.2 µM (active) | 8.81 µM (active) and 857 nM (active) and 12.2 µM (active) | inactive | inactive |  |  |  |  |  | 
12 | N#CCCSCCC#N | inactive | inactive | inactive | inactive | inactive | inactive |  |  | inactive | 
13 | c1ccc(OCC2CO2)cc1 (stereo not drawn) | inactive | inactive | inactive | inactive |  |  |  |  |  | 
14 | CC[C@H](C)[C@H]1O[C@]2(C=C[C@@H]1C)C[C@@H]1C[C@@H](C/C=C(\C)[C@@H](O[C@H]3C[C@H](OC)[C@@H](O[C@H]4C[C@H](OC)[C@@H](O)[C@H](C)O4)[C@H](C)O3)[C@@H](C)/C=C/C=C3\CO[C@@H]4[C@H](O)C(C)=C[C@@H](C(=O)O1)[C@]34O)O2 | 32.2 µM (active) | 14.4 µM (active) | inactive | 25.6 µM (active) | inactive | inactive | inactive | inactive | inactive | -15.3
15 | CC(C)CC(C)N (stereo not drawn) | inactive | inactive | inactive | inactive | inactive | inactive |  |  | inactive | 
16 | COCC(=O)N(c1c(C)cccc1C)[C@H](C)C(=O)OC | inactive | inactive | inactive | inactive | inactive | inactive |  |  | inactive | 
17 | CC(=O)[O-].CC(=O)[O-].[Hg+2] | inactive | 2.43 µM (active) | inactive | 19.3 µM (active) |  |  |  |  |  | 
18 | [Cd+2].[Cl-].[Cl-] | inactive | 1.23 µM (active) and 611 nM (active) | inactive | 54.9 µM (active) and 30.6 µM (active) |  |  |  |  |  | 
19 | COC12CC[C@@]3(C[C@@H]1C(C)(O)C(C)(C)C)[C@H]1Cc4ccc(O)c5c4[C@@]3(CCN1CC1CC1)[C@H]2O5 (stereo partly drawn) | 60.7 µM (active) | 43 µM (active) | 48.2 µM (active) | 68.1 µM (active) | 3.04 µM (active) | inactive |  |  | inactive | 
20 | COS(=O)(=O)c1ccc(C)cc1 | inactive | inactive | inactive | inactive | inactive | inactive |  |  | inactive | 
21 | COc1cc(N)c(Cl)cc1C(=O)NC1CN2CCC1CC2 (stereo not drawn) | inactive | inactive | inactive | inactive | inactive |  | inactive | inactive |  | -2.4
22 | CC(C)CC(C)Nc1ccc(Nc2ccccc2)cc1 (stereo not drawn) | inactive | 60.1 µM (active) | inactive | 67.4 µM (active) | 12 µM (active) | inactive |  |  | inactive | 
23 | CCCN(CCC)CCc1c[nH]c2ccccc12 | inactive | inactive | inactive | inactive | inactive | inactive |  |  | inactive | 
24 | N#CCCC(Br)(C#N)CBr (stereo not drawn) | inactive | 30.6 µM (active) | inactive |  |  |  |  |  |  | 
25 | O=[N+]([O-])O.O=[N+]([O-])O.[Cd] | inactive | 1.72 µM (active) | inactive |  |  |  |  |  |  | 
26 | FC(F)(F)c1cccc(C2=CCN(CCc3ccc4ccccc4c3)CC2)c1 | inactive | inactive | inactive | inactive | inactive |  | inactive | inactive |  | -2.77
27 | CCCCCCCCCCCCCN1CC(C)OC(C)C1 (stereo not drawn) | inactive | inactive | inactive | inactive | inactive | inactive |  |  | inactive | 
28 | CC(C)(COCC1CO1)COCC1CO1 (stereo not drawn) | inactive | inactive | inactive | inactive | inactive | inactive |  |  | inactive | 
29 | Cc1ccc(CCl)cc1 | inactive | inactive | inactive | inactive | inactive | inactive |  |  | inactive | 
30 | CCCSP(=O)(OCC)SCCC | inactive | inactive | inactive |  |  |  |  |  |  | 
